Key:
Assay in all cases: PBM binding z-score (relative to random genomic background probes); higher = stronger binding; sequences stand for … in GC…GCGATTGACAGCGTAGAATGAAGG
[1] = test system: RARb homodimer (NR concentration 270 nM)
In short: (§1)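 Regression normalization was applied to scanned fluorescence from custom Agilent 4×180K protein-binding microarrays. Before scanning, arrays were incubated 1 h with ligand-free nuclear receptor dimers, and binding was detected with antibodies against each partner (one per run). Binding z-scores use the random background probes as reference.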

[2] = test system: RARg:RXRa (NR concentration 270 nM, RXRa partner concentration 90 nM)
In short: as §1

[3] = test system: RARg homodimer (NR concentration 270 nM)
In short: as §1

[4] = test system: RXRa DBDmut IVT, anti-RXR (DBD mutation: RXRa K156A/R161A, NR concentration 90 nM)
In short: as §1

[5] = test system: RXRa homodimer (NR concentration 180 nM)
In short: as §1

[6] = test system: THRa:RXRa (NR concentration 90 nM, RXRa partner concentration 90 nM)
In short: as §1

[7] = test system: THRa homodimer (NR concentration 90 nM)
In short: as §1

[8] = test system: VDR homodimer (NR concentration 270 nM)
In short: as §1

Row | Sequence | PBM binding z-score [1] | PBM binding z-score [2] | PBM binding z-score [3] | PBM binding z-score [4] | PBM binding z-score [5] | PBM binding z-score [6] | PBM binding z-score [7] | PBM binding z-score [8]
1 | ACTCGGAGGAAAAAGGTCAGAGCTACGCCAGTGA | 4.12 | 4.09 | 3.97 | -0.291 | 3.67 | 2.24 | -0.145 | 0.161
2 | CGTCCAAGGTCATAGGAGGTCAGTGCAGACAGAT | 4.94 | 6.63 | 6.9 | 4 | 6.32 | 5.34 | 2.96 | 4.88
3 | TACCCTAGGTCAGATCGGGCCAGTATACGCTATA | 2.63 | 2.98 | 3.5 | 0.165 | 1.54 | 4.19 | 0.64 | 0.268
4 | TCTTGTAGATCAATAGAGGTTAAGGAAGTGCGCT | 1.1 | 0.898 | 0.454 | 0.775 | 1.61 | 2.38 | -0.179 | 0.208
5 | AGTCAAAATTCAGGACGAGGTAACGTAAAGCACG | -0.0538 | 0.203 | 0.422 | -0.303 | 0.601 | 1.99 | 1.64 | 0.0292
6 | CGAACTAGGTCATTGACAGCACAGTGAATAGTAA | 2.36 | 3.46 | 4.03 | 2.29 | 2.47 | 2.31 | 0.694 | 1.08
7 | CCAGACAGGTGATAGGTAACTCAGTCTGGTACGC | 0.0377 | 0.156 | 0.068 | -0.237 | 0.368 | -0.116 | -0.179 | -0.505
8 | GCTCGTAGATCAAGGTTAAGAAAGACTAAGCTAA | -0.0448 | 0.0431 | -0.0396 | -0.285 | 0.709 | 0.978 | -0.631 | -0.34
9 | AGAATGAGGTTACCACAGATCAGGGAAACGCTTG | 0.855 | 2 | 1.62 | 1.24 | 2.61 | 2.93 | 0.878 | 0.395
10 | CCTCGGAGGAAAACAGGAGGTCAGAGCTGCCAGA | 2.81 | 1.32 | 1.3 | -0.428 | 1.63 | 2.06 | 0.595 | 0.405
11 | GATCGGAGGACAAGGTCAGAGCTTTGTCCGTAGA | 3.27 | 3.05 | 3.57 | 0.217 | 2.48 | 2.94 | 1.33 | 0.466
12 | TCGAGTAGGTCAGTCGGGGCATTCAGCCAACATA | 2.3 | 2.49 | 3.17 | 0.903 | 1.32 | 2.4 | -0.201 | 1.42
13 | TCGAGTAGGGTAGGGGCATTCAGAATGGCGTCGA | 0.89 | -0.0257 | -0.315 | 0.328 | 0.411 | 0.763 | 0.794 | 0.663
14 | ATCGAAAGGTCGACGAGGTTAGTATACACCGTTT | 3.1 | 4.27 | 4.18 | 1.45 | 4.55 | 3.37 | 0.478 | 2.31
15 | CCTATTTGGTCAGGAGGTCACACACCGGATATGA | 4.24 | 5.12 | 4.67 | 1.25 | 5.03 | 3.54 | 2.66 | 2.61
16 | GGATATAGGTAATACAAGGTGAAAGTCCGATTGT | 1.38 | 0.879 | 0.935 | 0.283 | 0.977 | 4.46 | 1.64 | 0.913
17 | AGTCAAAGTTCACTAGGTAAGGTAAGATTCAGCT | 3.88 | 4.78 | 6.02 | 4.18 | 3.95 | 2.51 | 1.03 | 3.36
18 | CATCAAAGTTCAAGGTAACGTAACAGAAAGCAGC | 3.8 | 5.15 | 5.74 | 4.51 | 4.38 | 3.04 | 1.39 | 3.49
19 | TTACCAAGCTGAAGGTCGTTGATCCCTCTGTAGA | 0.756 | 0.152 | -0.231 | -0.269 | 1.13 | 0.571 | -0.583 | 0.305
20 | CGAACTAGGTCATCCAGGCCAGTGAATACATTGA | 3.18 | 4 | 4.59 | 2.18 | 2.85 | 3.23 | 1.19 | 1.33
21 | CCAGACAGGTGAGAACGTAACTCAGCCTCGATTA | 0.118 | 0.404 | 0.33 | 0.242 | 0.378 | -0.0328 | 0.361 | 0.202
22 | TGTACAGGGTCAAAGGCCAGAGTACGAATGTCGA | 3.31 | 5.52 | 4.74 | 2.86 | 6.85 | 3.43 | 0.326 | 2.65
23 | CGTCCAAGGTCATAGGAGGTCAGTGATGACAGAT | 5.33 | 6.66 | 6.93 | 3.97 | 6.5 | 5.4 | 3.25 | 4.59
24 | TCTGCTAGATCAACGATGGTCAGCTAATCTGCTA | -0.588 | -0.514 | -0.512 | -0.127 | -0.276 | -0.945 | -1.71 | -1.45
25 | CAAACTAGCTCACCGGAAGGTCAAAGTCCGCATG | 3.98 | 3.23 | 2.5 | 0.916 | 3.25 | 2.67 | 1.55 | 2.17
26 | CCAGACAGGTGAAAGGTAACTCAATCTGGTACGC | 1.19 | 1.48 | 0.946 | 0.203 | 2.39 | 1.1 | 0.0708 | -0.0474

Row | Sequence | PBM binding z-score [1] | PBM binding z-score [2] | PBM binding z-score [3] | PBM binding z-score [4] | PBM binding z-score [5] | PBM binding z-score [6] | PBM binding z-score [7] | PBM binding z-score [8]
27 | CGAACTAGGTCTTTGACAGGACAGTGAATAGTAA | 0.139 | 0.112 | 0.193 | 0.262 | -0.252 | 0.309 | -0.0353 | -0.305
28 | AGTCAAAGTTCATCTAGGTAGCGTAAGATATGCT | 3.79 | 5.6 | 5.81 | 4.63 | 4.48 | 2.62 | -0.478 | 5.34
29 | CTCGAGAGGTCGGTTGAGGTGAGTATACGGATAA | 1.99 | 2.11 | 2.3 | 1.57 | 2.06 | 5 | 1.39 | 1.16
30 | GCGACTGGGGCAGAGCAGGTTACCATAAGGTTGG | 0.826 | 0.0864 | 0.288 | -0.613 | 0.225 | 1.64 | -0.115 | -0.654
31 | CGTCCAAGGTCAATCCTAGGTCAGTGAAAGCATT | 5.21 | 7.69 | 6.57 | 3.57 | 5.38 | 4.72 | 3.63 | 3.06
32 | CCTAGTTGGTCAGGAGGTCATACACCGGATATGA | 3.79 | 4.56 | 3.35 | 0.572 | 4.2 | 3.23 | 1.8 | 2.73
33 | ACTTGCGGGTCAACGAGGTTATAGCACGCGTATA | 3.37 | 5.21 | 4.88 | 2.41 | 5.33 | 3.81 | 1.31 | 3.69
34 | CCAGACAGGTGAGAATGTAACTCAGCCTCGATTA | -0.0133 | 0.273 | 0.342 | 0.0123 | 0.179 | -0.103 | -0.12 | -0.0924
35 | TCTATTAGTTGAAGGGGAACCGACGAGTCCGTTT | 0.0488 | 0.44 | 0.17 | 2.05 | 0.673 | 0.226 | 0.565 | 1.61
36 | TAGCCTAGGTCAGATAGGGCCAGTATACGCTATA | 1.93 | 2.8 | 3.74 | -0.288 | 1.41 | 4.03 | 0.0301 | -0.0363
37 | ACCTCTAGGTAAAGTTCAGTGAAAGATCGATAGA | 2.27 | 1.59 | 2.19 | 1.47 | 0.983 | 0.866 | -0.127 | 1.51
38 | TCTAGTAGGTTAGTCGGGGCATTCAGCCAACATA | 1.04 | 0.36 | 0.358 | 1.33 | 0.381 | 1.4 | 0.765 | 1.14
39 | ATCTCTAGGTGAAGTTCAGTGAAAGATCGATAGA | 1.53 | 1.3 | 1.46 | 0.512 | 0.437 | 1.19 | 0.0183 | 0.509
40 | CCAGACAGGTGAGAAGGTAACTCAACCTCGATTA | 0.715 | 0.716 | 0.698 | 0.0591 | 0.59 | 0.724 | 0.31 | -0.0105
41 | CATACTAGGTCACGAAAGGTCAAAGTCGAATGAC | 5.99 | 7.94 | 8.68 | 2.83 | 8.69 | 5.16 | 2.91 | 4.71
42 | AGTAAAAGTTCATCTAGGTAACGTAAGATATGCT | 3.63 | 4.68 | 5.23 | 4.63 | 3.77 | 3.05 | 0.0912 | 4.83
43 | CCTACTGGGCCATTCACAGGTCATTGATCATATG | 2.72 | 2.69 | 1.66 | 0.46 | 1.34 | 2.01 | 0.728 | 1.17
44 | GGAACGAGGGCATTCGAGTTGATAGGATGGCGAT | 0.729 | 1.11 | 1.28 | 3.32 | 0.734 | 3.21 | -0.299 | 2.9
45 | ATCTCTAGGTAAGACTCAGTTCAATGAAGAACGC | 0.915 | 0.919 | 0.623 | 0.822 | 0.539 | 1.29 | 0.873 | 2.32
46 | CCTTACGGGTCACTGACAGGTAATAGCATTTGGA | 2.83 | 5.08 | 4.26 | 1.55 | 4.7 | 2.64 | 0.085 | 0.456
47 | TGAATGAGGTTAAAGATCAGGAAACGTGGCGTCG | 0.6 | 2.53 | 1.23 | 1.25 | 3.88 | 2.41 | 0.21 | 0.62
48 | CCTACTGGCCCATCAGGTCATTGATATCAACGTT | 2.36 | 1.72 | 1.54 | 0.0636 | 1.13 | 3.29 | 3.04 | 1.9
49 | CTCGAAAGGTCGTGATCAGGTGAGTATACCAAAC | 2.66 | 4.85 | 3.85 | 1.9 | 4.72 | 4.04 | 0.717 | 0.668
50 | TAGCCTATGTCATTGGGCCAGTATAGTACGCATC | -0.0367 | 0.242 | 0.413 | -0.587 | 0.472 | -0.314 | -0.671 | -0.244
51 | CAAACTAGTTCACGAAAGGTCAAAGTCGAATGAC | 5.1 | 6.68 | 6.48 | 3.07 | 7.49 | 4.5 | 1.16 | 4.41
52 | AGTCAAAGTTCAGGAAGAGGTAACGTAAAGCACG | 3.02 | 5.33 | 4.81 | 2.79 | 2.93 | 2.91 | 0.341 | 1.81
